Screens as filed in PubChem BioAssay.
EPAC1 antag: blocks human EPAC1 exchange factor | O95398 | EPAC1 GEF assay, Rap1b-BODIPY-GDP exchange fluorescence | Potency, µM (titrated, usually from 115 µM), for the others: at the highest dose activity change, negative = inhibition, actives largely listed as inhibitors | 360,000 compounds, 0.14% hits | AID 720709;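 also: plate controls were vehicle for no effect and positive control for full effect; nearly all actives have a fitted effect of over 50% in size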
EPAC2 agonist: activates human EPAC2 exchange factor. Q8WZA2. EPAC2 activation, biochemical qHTS; response scale: 100% = 6.5 mM cAMP response. Potency, µM (top dose mostly 154 µM), without a hit: at the top dose activation, most hits filed as activators. 360,000 compounds, 0.079% hits. AID 720711; also: nearly all actives have a fitted effect of over 50% in size
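Setup: EPAC2 100 nM, labeled Rap1B complex 250 nM, free GDP 50 uM. Compound titrations pinned in, brief spin, 5 min room temperature incubation. Kinetic fluorescence read over 30 min, normalized to 6.5 mM cAMP.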
EPAC1 ag: activates human EPAC1 exchange factor; O95398; EPAC1 agonist qHTS, biochemical assay; response scale: 100% = response to 6.5 mM cAMP; Potency, µM (titrated, usually from 154 µM), without a hit: top-dose activation, usual class: activators; 360,000 compounds, 0.073% hits; also: nearly all actives have a fitted effect of over 60% in size
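Compounds were pinned as a concentration titration into mixtures of EPAC1 (100 nM), BODIPY-GDP-loaded Rap1B (250 nM) and GDP (50 uM). After 5 min at room temperature, fluorescence was followed for 30 min; activity was scaled to 6.5 mM cAMP.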
BRCA1 expr act: activators of BRCA1 expression; Potency, µM (doses to about 46.1 µM), inactives show at the highest dose activation, actives largely listed as activators; MCF7-BRCA1-FFLuc reporter, luminescence, 48 h; response scale: scaled: vehicle 0%, 10 µM genistein 100%; 380,000 compounds, 1.1% hits; also: nearly all actives have a fitted effect of over 80% in size
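MCF7 cells carrying a BRCA1-firefly luciferase reporter (2000 cells/well, phenol-red free MEM) were attached for 2 h at 37 °C, then given compounds for 48 h. Luminescence was read 15 min after luciferase reagent; activity normalized to genistein (10 microM) and DMSO.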
USP1-UAF1 inh: inhibitors of human USP1/UAF1 deubiquitinase | recombinant USP1/UAF1, Ub-Rhodamine cleavage fluorescence | Potency, µM (series often up to 57.1 µM), for inactives: at the top dose activity change, negative = inhibition, hits mostly inhibitors | O94782 | 390,000 compounds, 0.23% hits; also: % is scaled to controls: 0 for no effect and ±100 for the full control effect; nearly all actives have a fitted effect of over 60% in size
Target sequence (O94782 whole entry, looked up): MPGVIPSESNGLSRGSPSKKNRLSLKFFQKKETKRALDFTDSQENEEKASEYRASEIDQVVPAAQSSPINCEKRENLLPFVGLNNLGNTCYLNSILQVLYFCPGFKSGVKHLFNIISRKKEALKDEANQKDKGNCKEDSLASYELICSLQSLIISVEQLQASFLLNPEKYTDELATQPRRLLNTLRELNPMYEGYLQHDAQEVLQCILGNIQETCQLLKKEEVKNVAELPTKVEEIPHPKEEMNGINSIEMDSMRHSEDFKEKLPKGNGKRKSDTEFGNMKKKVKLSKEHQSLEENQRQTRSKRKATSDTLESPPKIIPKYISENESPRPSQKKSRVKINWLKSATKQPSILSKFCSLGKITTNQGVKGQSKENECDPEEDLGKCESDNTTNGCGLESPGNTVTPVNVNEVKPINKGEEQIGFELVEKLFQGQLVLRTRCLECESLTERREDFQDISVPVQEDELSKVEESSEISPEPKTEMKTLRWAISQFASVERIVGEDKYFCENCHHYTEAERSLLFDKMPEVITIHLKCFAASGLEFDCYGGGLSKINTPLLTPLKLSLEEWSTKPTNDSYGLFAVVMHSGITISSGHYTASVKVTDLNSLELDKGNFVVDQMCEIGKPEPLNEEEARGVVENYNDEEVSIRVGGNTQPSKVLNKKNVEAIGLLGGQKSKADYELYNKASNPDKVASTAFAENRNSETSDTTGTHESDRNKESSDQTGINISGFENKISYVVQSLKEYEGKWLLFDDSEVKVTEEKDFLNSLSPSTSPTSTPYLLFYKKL
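USP1/UAF1 complex (1 nM) preincubated 15 min at room temperature with compound, then Ub-Rho substrate (150 nM final) added. Kinetic fluorescence at 480/540 nm over 6 reads at 60 s intervals; 50 mM HEPES pH 7.8, 0.5 mM EDTA, 0.1 mg/ml BSA, 1 mM TCEP, 0.01% Tween-20.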
EPAC2 antagonist: antagonists of human EPAC2 | Q8WZA2 | 360,000 compounds, 0.18% hits | EPAC2 GEF exchange of Rap1B-BODIPY-GDP, fluorescence | AID 720708 | Potency, µM (top dose mostly 114 µM), for inactives: at the top dose activity, negative = inhibition, actives largely listed as inhibitors; also: % is scaled to controls: 0 for no effect and ±100 for the full control effect; nearly all actives have a fitted effect of over 45% in size
* = called active by the depositor; ? = inconclusive; . = no result shown; ! = not active in a repeat; [ ] = dose if it differs, or a comment. Sampled rows, rich in hits. Any-hit rate of the full collection: about 1.4%. Calls follow the shape of the dose curve; as a rule, active = well fitted curve in the direction sought with a large enough effect; inconclusive = small, poorly fitted or top-dose-only effect, or another doubt; inactive = no such curve, though single readings can be large; an effect the other way counts as inactive or inconclusive. Potency is read from the fitted curve at half-maximal effect.

SMILES	EPAC1 antag	EPAC2 agonist	EPAC1 ag	BRCA1 expr act	USP1-UAF1 inh	EPAC2 antagonist
O=C(CSc1nnnn1Cc1ccccc1)c1ccccc1	5%	21%	0%	13µM*	2%	0%
Cc1noc(C)c1C(=O)Nc1nc2ccc(S(C)(=O)=O)cc2s1	-3%	5%	-1%	33%	-16%	-6%
C[n+]1c(/C=C/c2ccnc3ccccc23)cc(/C=C/c2ccnc3ccccc23)c2ccccc21	.	.	.	0%	.	.
O=C(NS(=O)(=O)c1ccc2ccc(S(=O)(=O)NCCSc3ccccc3)cc2c1)c1cccc2ccccc12	56µM*	3%	-1%	1%	.	?
N[C@@H](Cc1cc(I)c(Oc2ccc(O)c(I)c2)c(I)c1)C(=O)O	50µM*!	-3%	-23%	-32%	?	?
O=C(Cc1ccccc1)Nc1nc2ccccc2s1	-3%	3%	-3%	10µM*	-1%	-14%
CCCCC(=O)Nc1ccc(OCc2cc(=O)n3ccc(C)cc3n2)cc1	.	.	.	.	2%	.
O=C(CSc1cccc2cccnc12)N/N=C/c1cccc(O)c1	-17%	5%	6%	-1%	4%	-8%
Oc1ccc(C2=Nn3c(nnc3-c3ccco3)SC2)cc1O	45µM*	28%	-1%	-68%	0%	?
CCC(=O)Nc1cccc(NC(=O)c2cc3ccccc3o2)c1	9%	-6%	6%	?	-21%	-2%
Cc1cc(NC(=O)NC(=O)c2ccccc2)no1	-16%	4%	-3%	5µM*	-13%	3%
CNc1ccc(Cl)cc1S(=O)(=O)c1ccccc1[N+](=O)[O-]	-16%	6%	-4%	-17%	.	63µM*
CC1CCCCC1NC(=O)CSc1ncnc2sccc12 (stereo not given)	10%	-8%	0%	-3%	-28%	-3%
Cc1cccc(NC(=O)Cc2noc3ccccc23)c1	-11%	6%	2%	11µM*	-13%	7%
Cc1ccc(NC(=O)c2cn(-c3ccccc3)nc2-c2ccccc2)cc1	.	.	.	.	-3%	.
Cc1ccc2c(c1)COc1c3ccc(C(=O)N[C@@H](CO)C(C)C)cc3nn1-2	-11%	-5%	-19%	6.3µM*	-17%	4%
O=C(O)CSc1cc(NS(=O)(=O)c2ccc(Br)cc2)c2ccccc2c1O	56µM*	15%	26%	-91%	35µM*	?
O=C(NCC(=O)N1CCc2ccccc2C1)c1ccccc1Cl	-12%	6%	1%	98%	?	0%
O=C(Nc1ccc2c(c1)C(=O)c1ccccc1-2)c1ccccc1	-8%	0%	-1%	2.8µM*	?	2%
Cc1ccc2c(=O)n3c(nc2c1)C(C)NC(=O)c1cccnc1-3 (stereo not given)	-21%	5%	-1%	9%	-3%	1%
O=C(O)C(=O)Nc1nc(-c2ccc3c(c2)OCCO3)cs1	-27%	1%	6%	49%	-14%	-5%
CCCCCN(CCCCC)c1ccc(/C=C/c2ccnc3ccccc23)cc1	.	.	.	-8%	.	.
O=C(NCCc1ccccc1)c1ccc(Cl)c([N+](=O)[O-])c1	6%	8%	1%	4µM*	-16%	1%
O=C1C=C(O)c2[nH]c(=O)ccc2C1=O	-24%	-1%	-3%	-16%	25µM*	-18%
CC(=O)C1=C(NC(=O)c2ccc(F)cc2)CC2C1C2(C)C (stereo not given)	1%	9%	7%	-10%	-9%	-12%
SMILES	EPAC1 antag	EPAC2 agonist	EPAC1 ag	BRCA1 expr act	USP1-UAF1 inh	EPAC2 antagonist
O=C(NCc1ccco1)c1cc(-c2ccc(F)cc2)on1	1%	9%	8%	8.9µM*	-9%	-5%
Clc1ccccc1OCCn1nnc2ccccc21	-14%	4%	3%	11µM*	-15%	5%
N=C1/C(=C\c2coc3ccc(O)cc3c2=O)C(=O)N=C2SC=CN12	116%	63µM*	89µM*	-64%	28µM*	236%
COCCN=C1NN=C(c2ccc(C)c([N+](=O)[O-])c2)CS1	12%	-4%	-5%	3.2µM*	-20%	13%
Cc1nc2ccc(C(=O)N(C)Cc3ccco3)cn2c1N(C)CC1CCCCC1	4%	-2%	-10%	0%	.	-22%
CCSc1nnc(Nc2ccccc2)s1	-9%	-1%	-3%	11µM*	-12%	-6%
COc1ccccc1NC(=O)CSc1nnc(-c2ccoc2C)o1	-21%	-9%	-13%	7.9µM*	-7%	-2%
Cc1cccc(-c2nnc(-c3ccc(N)cc3)o2)c1	6%	4%	0%	?	-14%	16%
COc1cc(NC(=O)CN2C(=O)C(c3ccc(Cl)cc3)=NC23CCCCC3)cc(OC)c1	.	.	.	.	-23%	.
COc1cc(OC)c(-c2c3cc(O)c(=O)cc-3oc3cc(O)c(O)cc23)cc1OC	182%	112µM*	100µM*	-35%	25µM*	92%
Cc1ccc(CSc2nnc(Nc3ccc(C)cc3)s2)cc1	-2%	0%	-14%	-1%	-14%	-1%[57.1 µM]
COc1ccc(NC(=O)c2cc(-c3cccs3)on2)cc1OC	10%	16%	9%	63%	0%	-1%
CC(=O)Nc1c2c3c(cccc3n(C)c1=O)C(=O)c1ccccc1-2	9%	1%	5%	6%	-14%	13%
CCc1nnc(NC(=O)c2ccc(OC)cc2OC)s1	-22%	7%	10%	-46%	1%	-4%
O=C1CN(c2ccccc2)C(=S)N1C(=O)c1ccccc1	-20%	-1%	5%	7.1µM*	-24%	4%
CCc1ccc(NC(=O)CNC(=O)Cn2ccc3ccccc3c2=O)cc1	-13%	0%	-10%	-9%	7%	-9%
CCN(CC)S(=O)(=O)c1ccc(C(=O)NCC(=O)NCc2ccc3c(c2)OCO3)cc1	16%	1%	-12%	5%	-23%	3%
Nc1[nH]c(=S)nc2nnsc12	.	.	.	7%	.	.
COCc1nc(-c2ccc(-c3ccccc3)nc2OC)no1	0%	12%	0%	10µM*	-20%	-1%
Cc1nonc1CN(C)C(=O)c1cc(COc2ccc(F)cc2Cl)on1	-22%	19%	0%	95%	-13%	8%
Nc1nnc2cc(Br)ccc2n1	1%	1%	-2%	14%	-24%	0%
